Screening data: PubChem, National Center for Advancing Translational Sciences (NCATS)
FMDV inh: High Throughput Screening for Foot and Mouth Disease Virus Antivirals; FMDV antiviral cell-based qHTS; Potency, µM (highest dose often 57.9 µM), for inactives: top-dose activity change, negative = inhibition, hits mostly inhibitors; 1.2% of 410,000 active; AID 1159524, 2015; calls by dose curve; tested in HEK293T cells; also: read-out not given here; potency is read from the fitted curve at half-maximal effect; nearly all actives have a fitted effect of over 45% in size
Vaccinia Venus: qHTS for Stage-Specific Inhibitors of Vaccinia Orthopoxvirus: Venus Reporter Primary qHTS; Potency, µM (titrated, usually from 36.5 µM), for the others: at the top dose activity change, negative = inhibition, most hits filed as inhibitors; Vaccinia virus Venus reporter expression, fluorescence; 0.46% of 330,000 active; AID 720580, 2013; calls by dose curve; tested in A549 cells; also: potency is read from the fitted curve at half-maximal effect; nearly all actives have a fitted effect of over 30% in size
HCV inhibitor: qHTS Assay for Inhibitors of Hepatitis C Virus (HCV) | Huh7.5.1 HCVcc-Cre infection, luciferase reporter, 44 h | Potency, µM (titrated, usually from 41.8 µM), inactives show top-dose activity change, negative = inhibition, most hits filed as inhibitors | 3.4% of 340,000 active | AID 651820, 2012; active = well fitted inhibition curve with a large enough effect; inconclusive = small, poorly fitted or top-dose-only effect, or another doubt; inactive = no such curve, though single readings can be large or run the other way; also: potency is read from the fitted curve at half-maximal effect
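A cell-based infection assay in which seeded cells (1,000 per well) receive test compound after 4 h, are inoculated with HCVcc-Cre at approximately 0.5 moi, and are incubated 44 h before luminescence detection.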
HCMV antiviral: qHTS Assay for inhibitors of the human cytomegalovirus (HCMV). 4.5% of 410,000 active. AID 1259415, 2018. activity change, negative = inhibition, % at 57.5 µM. HFF cells, HCMV-luciferase reporter, 72 h; hits give low values; in the data active = activity change below about -60%; inconclusive = no clear call, values can overlap the other calls; inactive = above about -39%
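Compounds were evaluated in HFFs infected with an HCMV luciferase reporter virus (MOI 1 PFU/cell). Luciferase in lysates collected 72 h post infection served as the replication measure.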
Vaccinia mCherry: qHTS for Stage-Specific Inhibitors of Vaccinia Orthopoxvirus: mCherry Reporter Primary qHTS | 0.63% of 310,000 active | Potency, µM (doses to about 36.5 µM), for inactives: at the top dose activity change, negative = inhibition, actives largely listed as inhibitors | Vaccinia virus mCherry reporter infection, fluorescence; calls by dose curve; tested in A549 cells; also: potency is read from the fitted curve at half-maximal effect; nearly all actives have a fitted effect of over 35% in size
Starred values were filed as active, the others as inactive; [ ] = remark or other dose. A selection: hits, their analogues and other compounds. The true share with any hit is near 7.3%. % is scaled to controls: 0 for no effect and ±100 for the full control effect.

How did CCOC(=O)c1cccc(NC(=O)c2ccc3c(c2)OCO3)c1 do in these assays?
FMDV inh: 21.4%; Vaccinia Venus: -26.0%; HCV inhibitor: inconclusive; HCMV antiviral: 26.8; Vaccinia mCherry: -22.1%

What do the screens show for `Cc1nnsc1C(=O)N/N=C/c1ccccc1`?
FMDV inh: 2.1%; Vaccinia Venus: 8.5%; HCV inhibitor: 13.2%; HCMV antiviral: -9.1; Vaccinia mCherry: -7.1%

Results for CN(C)C(=O)CCc1ccc2c3c([nH]c2c1)[C@]1(C)[C@@H](C(=O)N2CCCCC2)C[C@H](CC(=O)NCC24CC5CC(CC(C5)C2)C4)C(=O)N1CC3 ?
FMDV inh: -25.9%; Vaccinia Venus: -19.2%; HCV inhibitor: -22.2%; HCMV antiviral: -90.1*; Vaccinia mCherry: -24.1%

What do the screens show for `O=C(/C=C/c1ccc(F)cc1)Nc1cccc(S(=O)(=O)N2CCOCC2)c1`?
FMDV inh: -20.9%; Vaccinia Venus: -29.2%; HCV inhibitor: 10µM*; HCMV antiviral: -3.1; Vaccinia mCherry: -17.9%

What do the screens show for `COc1ccc(/C=C/C(=O)OCC(=O)Nc2ccc3[nH]c(=O)[nH]c3c2)cc1OC`?
FMDV inh: 1.2%; Vaccinia Venus: -14.5%; HCV inhibitor: 17.0%; HCMV antiviral: -16.5; Vaccinia mCherry: -13.6%

How did CCCCN(CC)C(=O)c1cc2c(=O)n3cccc(C)c3nc2n1C do in these assays?
FMDV inh: -19.0%; Vaccinia Venus: -10.1%; HCMV antiviral: inconclusive; Vaccinia mCherry: -17.1%

What do the screens show for `Cc1csc(NC(=O)c2ccc(OCC3CCCO3)cc2)n1` (centres undefined)?
FMDV inh: -67.5%; Vaccinia Venus: -3.7%; HCV inhibitor: 11.2µM*; HCMV antiviral: -12.6; Vaccinia mCherry: -12.4%

Results for CSCCC(NC(=O)COc1ccccc1)C(=O)N1CCN(c2ccccc2Cl)CC1 (centres undefined) ?
FMDV inh: 24.2%; Vaccinia Venus: -29.0%; HCV inhibitor: inconclusive; HCMV antiviral: -7.7; Vaccinia mCherry: -31.6%

How did CCOc1ccc(CCN2C(=S)N([C@@H](CC(C)C)CN3CCCC3CN3C(=S)NC[C@@H]3CC(C)C)C[C@@H]2Cc2ccccc2)cc1 (some centres undefined) do in these assays?
FMDV inh: -28.9%; Vaccinia Venus: -17.9%; HCV inhibitor: 5.62µM*; HCMV antiviral: 2.6; Vaccinia mCherry: inactive

How did CCN(CC)CCN(C(=O)c1cc2ccccc2cc1OC)c1nc2ccc(OC)cc2s1 do in these assays?
FMDV inh: -18.6%; HCV inhibitor: 11.2µM*; HCMV antiviral: -25.7

Results for CCOC(=O)CCNC(=O)N1CCCC(N2CCN(c3ccc(OC)cc3)CC2)C1 (centres undefined) ?
FMDV inh: -1.1%; Vaccinia Venus: -10.7%; HCV inhibitor: -23.2%; HCMV antiviral: -35.3; Vaccinia mCherry: -10.3%

What do the screens show for `CCc1nn(CC(=O)NCCc2ccc(OC)cc2OC)c(=O)c2cc3sccc3n12`?
FMDV inh: 33.6%; Vaccinia Venus: 2.9%; HCMV antiviral: 52.8; Vaccinia mCherry: -12.1%

Results for O=C(Nc1ccc(Cc2ccncc2)cc1)c1ccc([N+](=O)[O-])o1 ?
FMDV inh: 10.1%; Vaccinia Venus: inconclusive; HCV inhibitor: inconclusive; HCMV antiviral: -100.9*; Vaccinia mCherry: 10µM*

How did Oc1ccc(Nc2nc(N3CCCC3)c3ccccc3n2)cc1 do in these assays?
FMDV inh: -28.0%; Vaccinia Venus: 8.91µM*; HCV inhibitor: inconclusive; HCMV antiviral: -65.9*; Vaccinia mCherry: inconclusive

Results for CCOC(=O)/C(C#N)=C/c1c(N2CCCCCC2)nc2ccccn2c1=O ?
FMDV inh: -26.7%; HCV inhibitor: inconclusive; HCMV antiviral: -36.6

How did COc1ccc(S(=O)(=O)Nc2cc3c(C(C)=O)c(C)oc3c3ccccc23)cc1 do in these assays?
FMDV inh: 0.2%; Vaccinia Venus: inconclusive; HCV inhibitor: 17.8µM*; HCMV antiviral: -76.0*; Vaccinia mCherry: -24.9%

What do the screens show for `COc1ccc(C(C(=O)NC(C)(C)C)N(C(=O)Cn2nnc3ccccc32)c2cccc(C(C)=O)c2)cc1O` (centres undefined)?
FMDV inh: 5.0%; Vaccinia Venus: -10.8%; HCV inhibitor: 19.7%; HCMV antiviral: -23.9; Vaccinia mCherry: -8.4%

What do the screens show for `CC1CCc2c(sc(NC(=O)CSc3nnc(-c4ccccc4)o3)c2C#N)C1` (centres undefined)?
FMDV inh: -18.9%; Vaccinia Venus: -4.3%; HCV inhibitor: 0.5%; HCMV antiviral: 60.7; Vaccinia mCherry: -19.6%

How did Cc1ccc(C(=O)N/C(=C\c2ccc(-c3ccc(Cl)cc3)o2)C(=O)NCCCN(C)C)cc1 do in these assays?
FMDV inh: -22.5%; Vaccinia Venus: 12.6µM*; HCV inhibitor: inconclusive; HCMV antiviral: -71.6*; Vaccinia mCherry: inconclusive

How did COc1ccccc1OCC(=O)NN=C(Cc1ccccc1)Cc1ccccc1 do in these assays?
FMDV inh: -12.4%; Vaccinia Venus: -4.2%; HCV inhibitor: inconclusive; HCMV antiviral: -62.9*; Vaccinia mCherry: inactive

Results for CC[C@]12c3[nH]c4ccc(Cl)cc4c3CCN1C(=O)[C@@H](CC(=O)NCC13CC4CC(CC(C4)C1)C3)C[C@@H]2C(=O)N1CCN(C(=O)c2ccco2)CC1 ?
FMDV inh: inconclusive; Vaccinia Venus: 14.1µM*; HCV inhibitor: inconclusive; HCMV antiviral: -106.1*; Vaccinia mCherry: 11.2µM*

How did C#CC[N+](C)(C)CC#Cc1ccc(Cl)cc1 do in these assays?
FMDV inh: -1.9%; Vaccinia Venus: inconclusive; HCV inhibitor: -20.3%; HCMV antiviral: -93.9*; Vaccinia mCherry: inconclusive

What do the screens show for `COc1ccccc1N1CCN(Cc2nc(N)nc(Nc3ccc(C)c(Cl)c3)n2)CC1`?
FMDV inh: -3.5%; Vaccinia Venus: inconclusive; HCV inhibitor: 11.2µM*; HCMV antiviral: -17.4; Vaccinia mCherry: inconclusive

Results for CC[n+]1c(/C=C2\C=C(C)CC(C)(C)C2)sc2ccccc21 ?
FMDV inh: inconclusive; Vaccinia Venus: -9.9%; HCV inhibitor: 6.31µM*; HCMV antiviral: -18.5; Vaccinia mCherry: inactive

How did COc1ccc(OC)c(C(=O)Cn2c3[n+](c4ccc(C(F)(F)F)cc42)CCCCC3)c1 do in these assays?
FMDV inh: -10.7%; Vaccinia Venus: 0.5%; HCV inhibitor: 20.0%; HCMV antiviral: 37.8; Vaccinia mCherry: 4.5%

What do the screens show for `CCOC(=O)N1CCN(c2ccc(S(=O)(=O)N(Cc3ccccc3)Cc3ccccc3)cn2)CC1`?
FMDV inh: inconclusive; Vaccinia Venus: -10.0%; HCV inhibitor: inconclusive; HCMV antiviral: -90.3*

What do the screens show for `COc1cccc(/C=N/Nc2ccc(C(=O)O)cc2)c1O`?
FMDV inh: 3.55µM*; Vaccinia Venus: -13.2%; HCV inhibitor: 21.3%; HCMV antiviral: -95.4*; Vaccinia mCherry: -8.6%
